According to paper PMC7862700, “An all-to-all approach to the identification of sequence-specific readers for epigenetic DNA modifications on cytosine”:

Columns and labels:
Test in all cases: DAPPL (digital affinity profiling via proximity ligation, sequencing); 10 mM Tris-HCl pH 7.5, 50 mM NaCl, 1 mM DTT, 4% glycerol, room temperature, 30 min; GST-TFs on glutathione beads, 16-mer random dsDNA library, 0.1% formaldehyde crosslink after washing; high values mean tight binding
FEV = biological target: T1, FEV (Homo sapiens, UniProt Q99581 1-238); settings: protein: recombinant; tags: N-terminal GST; dsDNA, one strand shown
T1 sequence: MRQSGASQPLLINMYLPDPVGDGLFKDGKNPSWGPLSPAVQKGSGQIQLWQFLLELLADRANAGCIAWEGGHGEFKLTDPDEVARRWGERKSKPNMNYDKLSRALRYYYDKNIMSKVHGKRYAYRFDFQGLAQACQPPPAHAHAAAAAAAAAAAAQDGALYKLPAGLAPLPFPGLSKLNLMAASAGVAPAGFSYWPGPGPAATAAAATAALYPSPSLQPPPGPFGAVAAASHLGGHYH
In short: (§1)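 Yeast served to express human transcription factors as GST fusions, which were then captured on glutathione beads and labelled with DNA barcodes. Pooled with a tag-only sample, they were incubated with 200 nmole of a 16-mer random double-stranded DNA library for 30 min at room temperature in Tris/NaCl/DTT/glycerol buffer, washed, crosslinked with 0.1% formaldehyde, ligated by proximity, amplified by PCR and sequenced. Dividing each hexamer's read frequency for a factor by its frequency for the tag-only sample gives the binding signal.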

ETV5 = ETV5 (Homo sapiens, UniProt P41161 1-510); settings: protein: recombinant; tags: N-terminal GST; dsDNA, one strand shown
Sequence of ETV5 (P41161 whole entry): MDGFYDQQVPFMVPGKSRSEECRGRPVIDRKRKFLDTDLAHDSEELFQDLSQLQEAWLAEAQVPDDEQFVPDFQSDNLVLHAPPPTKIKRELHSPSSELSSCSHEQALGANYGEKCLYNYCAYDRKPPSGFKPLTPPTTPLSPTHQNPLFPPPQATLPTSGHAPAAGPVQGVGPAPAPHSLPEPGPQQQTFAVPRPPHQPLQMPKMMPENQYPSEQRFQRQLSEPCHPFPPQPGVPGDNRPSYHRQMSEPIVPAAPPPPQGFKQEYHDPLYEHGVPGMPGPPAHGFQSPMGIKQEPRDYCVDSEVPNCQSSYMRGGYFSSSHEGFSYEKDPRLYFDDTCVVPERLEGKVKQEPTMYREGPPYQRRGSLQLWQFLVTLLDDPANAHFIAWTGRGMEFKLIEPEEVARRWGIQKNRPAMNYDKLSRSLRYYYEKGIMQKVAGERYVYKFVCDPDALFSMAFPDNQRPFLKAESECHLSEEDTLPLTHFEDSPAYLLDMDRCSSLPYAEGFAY
In short: as §1

HSF1 = HSF1 (Homo sapiens, UniProt Q00613 1-529); settings: protein: recombinant; tags: N-terminal GST; chain copies: 3; dsDNA, one strand shown
Sequence of HSF1 (Q00613 whole entry): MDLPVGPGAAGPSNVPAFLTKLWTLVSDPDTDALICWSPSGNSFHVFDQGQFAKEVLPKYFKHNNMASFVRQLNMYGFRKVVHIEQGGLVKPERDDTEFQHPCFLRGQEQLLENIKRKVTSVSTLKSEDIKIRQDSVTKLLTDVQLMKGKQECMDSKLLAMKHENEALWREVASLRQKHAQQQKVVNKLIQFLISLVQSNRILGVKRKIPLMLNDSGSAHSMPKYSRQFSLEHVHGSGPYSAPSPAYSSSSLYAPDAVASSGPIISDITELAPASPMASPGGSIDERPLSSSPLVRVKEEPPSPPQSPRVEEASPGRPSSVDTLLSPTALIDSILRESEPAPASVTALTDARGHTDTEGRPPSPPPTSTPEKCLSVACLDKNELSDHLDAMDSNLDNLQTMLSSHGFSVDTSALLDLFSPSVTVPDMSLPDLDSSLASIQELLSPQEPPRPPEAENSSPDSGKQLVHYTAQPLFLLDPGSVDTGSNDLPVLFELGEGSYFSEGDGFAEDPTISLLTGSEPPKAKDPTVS
In short: as §1

SPIC = biological target: T2, SPIC (Homo sapiens, UniProt Q8N5J4 1-248); settings: protein: recombinant; tags: N-terminal GST; dsDNA, one strand shown
T2 sequence: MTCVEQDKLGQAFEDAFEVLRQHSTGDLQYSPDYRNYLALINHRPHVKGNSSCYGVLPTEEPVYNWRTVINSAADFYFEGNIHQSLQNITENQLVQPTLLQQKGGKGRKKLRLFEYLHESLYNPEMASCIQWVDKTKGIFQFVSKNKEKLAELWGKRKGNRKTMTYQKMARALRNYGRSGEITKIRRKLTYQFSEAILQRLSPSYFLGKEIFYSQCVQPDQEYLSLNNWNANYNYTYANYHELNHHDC
In short: as §1

ELF4 = ELF4 (Homo sapiens, UniProt Q99607 1-663); settings: protein: recombinant; tags: N-terminal GST; dsDNA, one strand shown
Sequence of ELF4 (Q99607 whole entry): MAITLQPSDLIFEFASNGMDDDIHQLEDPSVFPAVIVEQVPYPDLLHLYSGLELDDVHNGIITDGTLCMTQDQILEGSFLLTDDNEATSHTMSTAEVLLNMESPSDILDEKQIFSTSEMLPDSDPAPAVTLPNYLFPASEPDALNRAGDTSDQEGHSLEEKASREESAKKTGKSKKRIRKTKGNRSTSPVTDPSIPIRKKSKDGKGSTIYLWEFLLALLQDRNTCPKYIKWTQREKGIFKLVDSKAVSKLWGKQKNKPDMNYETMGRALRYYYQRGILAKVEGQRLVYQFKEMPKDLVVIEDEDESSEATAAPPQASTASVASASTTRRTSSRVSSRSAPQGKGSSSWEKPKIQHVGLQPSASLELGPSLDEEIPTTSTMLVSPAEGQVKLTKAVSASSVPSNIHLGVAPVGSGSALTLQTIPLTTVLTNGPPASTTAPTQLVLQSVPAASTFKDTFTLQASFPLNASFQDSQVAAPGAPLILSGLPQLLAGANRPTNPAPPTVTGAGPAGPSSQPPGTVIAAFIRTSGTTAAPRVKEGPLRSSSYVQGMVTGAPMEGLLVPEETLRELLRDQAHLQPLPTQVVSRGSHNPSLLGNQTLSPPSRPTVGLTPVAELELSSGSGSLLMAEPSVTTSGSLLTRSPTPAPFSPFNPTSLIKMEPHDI
In short: as §1

ELK4 = biological target: T3, ELK4 (Homo sapiens, UniProt P28324-2 1-405); settings: protein: recombinant; tags: N-terminal GST; dsDNA, one strand shown
T3 sequence: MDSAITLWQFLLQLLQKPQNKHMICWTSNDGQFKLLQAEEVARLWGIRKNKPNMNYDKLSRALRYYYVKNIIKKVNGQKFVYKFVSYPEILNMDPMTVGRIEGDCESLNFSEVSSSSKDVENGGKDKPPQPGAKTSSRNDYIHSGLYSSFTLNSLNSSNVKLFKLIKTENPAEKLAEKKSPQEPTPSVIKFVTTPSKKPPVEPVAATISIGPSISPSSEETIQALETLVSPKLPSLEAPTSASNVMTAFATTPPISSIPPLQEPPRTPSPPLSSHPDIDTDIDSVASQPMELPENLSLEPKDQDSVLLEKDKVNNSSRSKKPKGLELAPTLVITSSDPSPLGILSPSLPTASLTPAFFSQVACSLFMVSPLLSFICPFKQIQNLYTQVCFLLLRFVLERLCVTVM
In short: as §1

ETV2 = biological target: T4, ETV2 (Homo sapiens, UniProt O00321 1-342); settings: protein: recombinant; tags: N-terminal GST; dsDNA, one strand shown
T4 sequence: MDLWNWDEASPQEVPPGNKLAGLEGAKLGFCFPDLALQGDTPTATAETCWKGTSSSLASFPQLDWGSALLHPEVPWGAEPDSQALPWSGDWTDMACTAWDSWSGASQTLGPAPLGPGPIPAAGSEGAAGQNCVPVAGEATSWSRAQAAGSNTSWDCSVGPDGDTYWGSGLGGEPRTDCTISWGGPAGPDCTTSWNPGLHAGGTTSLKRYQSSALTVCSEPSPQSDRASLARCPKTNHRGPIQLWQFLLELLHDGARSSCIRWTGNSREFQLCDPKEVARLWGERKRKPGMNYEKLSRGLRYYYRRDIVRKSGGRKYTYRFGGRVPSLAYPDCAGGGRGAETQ
In short: as §1

ELF3 = biological target: T5, ELF3 (Homo sapiens, UniProt P78545 1-371); settings: protein: recombinant; tags: N-terminal GST; dsDNA, one strand shown
T5 sequence: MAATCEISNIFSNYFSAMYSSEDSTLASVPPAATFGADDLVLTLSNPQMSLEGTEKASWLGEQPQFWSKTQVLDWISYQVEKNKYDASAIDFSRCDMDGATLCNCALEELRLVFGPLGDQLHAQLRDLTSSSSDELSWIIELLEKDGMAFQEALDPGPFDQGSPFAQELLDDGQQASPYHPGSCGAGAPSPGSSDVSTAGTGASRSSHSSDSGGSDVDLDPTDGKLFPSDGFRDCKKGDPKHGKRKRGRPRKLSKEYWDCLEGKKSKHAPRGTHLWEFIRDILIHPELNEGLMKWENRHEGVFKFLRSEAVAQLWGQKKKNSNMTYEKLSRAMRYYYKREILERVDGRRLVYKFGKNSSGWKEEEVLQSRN
In short: as §1

CRX = CRX (Homo sapiens, UniProt O43186 1-299); settings: protein: recombinant; tags: N-terminal GST; dsDNA, one strand shown
Sequence of CRX (O43186 whole entry): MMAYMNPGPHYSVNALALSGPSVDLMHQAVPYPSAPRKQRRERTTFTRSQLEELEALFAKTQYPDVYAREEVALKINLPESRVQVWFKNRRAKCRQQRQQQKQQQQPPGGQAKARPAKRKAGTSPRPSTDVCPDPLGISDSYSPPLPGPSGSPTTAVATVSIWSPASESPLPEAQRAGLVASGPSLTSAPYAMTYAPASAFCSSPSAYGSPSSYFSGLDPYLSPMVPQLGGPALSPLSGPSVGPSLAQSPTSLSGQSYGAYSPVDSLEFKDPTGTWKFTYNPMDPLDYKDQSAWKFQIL
In short: as §1

ETV1 = ETV1 (Homo sapiens, UniProt P50549 1-477); settings: protein: recombinant; tags: N-terminal GST; dsDNA, one strand shown
Sequence of ETV1 (P50549 whole entry): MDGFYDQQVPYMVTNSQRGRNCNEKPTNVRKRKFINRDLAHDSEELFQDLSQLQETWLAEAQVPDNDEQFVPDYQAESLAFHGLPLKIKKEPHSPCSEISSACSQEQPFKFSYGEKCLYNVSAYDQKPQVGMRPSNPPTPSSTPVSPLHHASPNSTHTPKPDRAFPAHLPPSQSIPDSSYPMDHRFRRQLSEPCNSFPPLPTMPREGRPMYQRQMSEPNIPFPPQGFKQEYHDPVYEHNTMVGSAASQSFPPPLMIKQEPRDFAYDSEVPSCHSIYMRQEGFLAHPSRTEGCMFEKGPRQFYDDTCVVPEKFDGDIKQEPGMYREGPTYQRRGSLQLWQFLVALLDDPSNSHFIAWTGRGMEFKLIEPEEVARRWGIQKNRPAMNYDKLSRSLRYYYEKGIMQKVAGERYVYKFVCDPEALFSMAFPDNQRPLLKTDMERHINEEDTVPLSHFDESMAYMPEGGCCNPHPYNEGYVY
In short: as §1

ERF = biological target: T6, ERF (Homo sapiens, UniProt P50548 1-548); settings: protein: recombinant; tags: N-terminal GST; dsDNA, one strand shown
T6 sequence: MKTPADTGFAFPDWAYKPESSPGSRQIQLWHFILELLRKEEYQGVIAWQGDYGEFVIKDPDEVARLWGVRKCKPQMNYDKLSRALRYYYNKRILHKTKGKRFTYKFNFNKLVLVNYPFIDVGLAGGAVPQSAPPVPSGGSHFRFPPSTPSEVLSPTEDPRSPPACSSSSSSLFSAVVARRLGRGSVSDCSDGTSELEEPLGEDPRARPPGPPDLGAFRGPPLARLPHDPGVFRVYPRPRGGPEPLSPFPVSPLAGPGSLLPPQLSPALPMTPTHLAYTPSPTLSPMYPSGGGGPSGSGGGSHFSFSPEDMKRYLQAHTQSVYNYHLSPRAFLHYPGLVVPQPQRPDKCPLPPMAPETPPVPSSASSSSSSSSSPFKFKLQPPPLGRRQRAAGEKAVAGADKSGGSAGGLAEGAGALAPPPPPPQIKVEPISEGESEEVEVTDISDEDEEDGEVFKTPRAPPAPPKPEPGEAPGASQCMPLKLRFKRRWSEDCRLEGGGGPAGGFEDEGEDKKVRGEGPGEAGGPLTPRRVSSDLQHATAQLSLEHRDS
In short: as §1

ETV3L = biological target: T7, ETV3L (Homo sapiens, UniProt Q6ZN32 1-361); settings: protein: recombinant; tags: N-terminal GST; dsDNA, one strand shown
T7 sequence: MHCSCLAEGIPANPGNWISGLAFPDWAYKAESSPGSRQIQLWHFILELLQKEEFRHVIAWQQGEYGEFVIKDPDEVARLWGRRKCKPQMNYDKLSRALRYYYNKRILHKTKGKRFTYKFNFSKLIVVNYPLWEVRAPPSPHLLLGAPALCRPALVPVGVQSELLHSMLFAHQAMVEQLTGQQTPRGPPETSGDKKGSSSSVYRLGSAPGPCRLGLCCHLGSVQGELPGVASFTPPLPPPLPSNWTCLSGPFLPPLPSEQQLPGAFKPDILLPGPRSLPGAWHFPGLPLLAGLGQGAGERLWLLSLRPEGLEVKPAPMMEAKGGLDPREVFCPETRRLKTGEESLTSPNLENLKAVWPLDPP
In short: as §1

ETS2 = biological target: T8, ETS2 (Homo sapiens, UniProt P15036 1-469); settings: protein: recombinant; tags: N-terminal GST; dsDNA, one strand shown
T8 sequence: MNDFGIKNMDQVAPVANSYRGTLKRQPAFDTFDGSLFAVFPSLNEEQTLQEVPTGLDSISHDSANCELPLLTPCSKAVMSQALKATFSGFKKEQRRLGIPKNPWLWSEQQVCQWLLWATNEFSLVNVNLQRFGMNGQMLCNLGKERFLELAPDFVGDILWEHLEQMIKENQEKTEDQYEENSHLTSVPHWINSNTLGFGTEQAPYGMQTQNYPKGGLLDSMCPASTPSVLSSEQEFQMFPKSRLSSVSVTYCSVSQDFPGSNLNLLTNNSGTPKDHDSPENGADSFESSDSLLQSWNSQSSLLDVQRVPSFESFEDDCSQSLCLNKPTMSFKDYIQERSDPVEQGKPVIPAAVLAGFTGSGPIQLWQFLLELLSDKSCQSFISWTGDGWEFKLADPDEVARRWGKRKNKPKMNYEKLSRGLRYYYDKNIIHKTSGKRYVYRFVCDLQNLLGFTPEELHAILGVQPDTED
In short: as §1

SPDEF = biological target: T9, SPDEF (Homo sapiens, UniProt O95238 1-335); settings: protein: recombinant; tags: N-terminal GST; dsDNA, one strand shown
T9 sequence: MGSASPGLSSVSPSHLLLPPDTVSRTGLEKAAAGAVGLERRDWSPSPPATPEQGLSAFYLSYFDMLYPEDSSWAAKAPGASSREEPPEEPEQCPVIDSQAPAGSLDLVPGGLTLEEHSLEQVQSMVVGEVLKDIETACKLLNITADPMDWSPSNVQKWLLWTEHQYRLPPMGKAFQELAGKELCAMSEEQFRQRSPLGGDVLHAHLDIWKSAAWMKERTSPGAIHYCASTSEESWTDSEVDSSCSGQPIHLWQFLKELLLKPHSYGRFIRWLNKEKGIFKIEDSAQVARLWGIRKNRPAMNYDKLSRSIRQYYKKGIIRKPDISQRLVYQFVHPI
In short: as §1

ETV7 = biological target: T10, ETV7 (Homo sapiens, UniProt Q9Y603 1-341); settings: protein: recombinant; tags: N-terminal GST; dsDNA, one strand shown
T10 sequence: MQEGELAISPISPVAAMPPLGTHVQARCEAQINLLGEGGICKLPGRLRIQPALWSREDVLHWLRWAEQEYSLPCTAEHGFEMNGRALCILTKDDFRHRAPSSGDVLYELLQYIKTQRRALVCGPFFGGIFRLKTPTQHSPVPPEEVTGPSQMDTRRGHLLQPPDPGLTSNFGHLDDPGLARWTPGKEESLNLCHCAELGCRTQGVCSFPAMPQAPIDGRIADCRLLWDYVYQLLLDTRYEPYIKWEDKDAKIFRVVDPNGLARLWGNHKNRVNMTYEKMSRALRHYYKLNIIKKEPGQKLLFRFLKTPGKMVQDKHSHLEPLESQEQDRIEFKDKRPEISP
In short: as §1

ELF5 = biological target: T11, ELF5 (Homo sapiens, UniProt Q9UKW6-2 1-255); settings: protein: recombinant; tags: N-terminal GST; dsDNA, one strand shown
T11 sequence: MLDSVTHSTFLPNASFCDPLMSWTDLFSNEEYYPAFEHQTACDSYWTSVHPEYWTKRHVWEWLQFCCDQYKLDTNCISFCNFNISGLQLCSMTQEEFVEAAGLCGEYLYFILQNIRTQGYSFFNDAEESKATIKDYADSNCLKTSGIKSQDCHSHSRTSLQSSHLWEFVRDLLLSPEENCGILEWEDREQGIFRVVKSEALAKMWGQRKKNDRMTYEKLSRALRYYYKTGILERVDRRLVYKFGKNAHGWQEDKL
In short: as §1

ETV3 = biological target: T12, ETV3 (Homo sapiens, UniProt P41162-2 1-143); settings: protein: recombinant; tags: N-terminal GST; dsDNA, one strand shown
T12 sequence: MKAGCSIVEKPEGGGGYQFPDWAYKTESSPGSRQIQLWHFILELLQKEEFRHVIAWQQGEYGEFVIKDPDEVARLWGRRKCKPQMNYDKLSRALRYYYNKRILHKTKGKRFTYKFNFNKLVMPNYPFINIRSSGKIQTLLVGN
In short: as §1

ETV6 = ETV6 (Homo sapiens, UniProt P41212 1-452); settings: protein: recombinant; tags: N-terminal GST; dsDNA, one strand shown
Sequence of ETV6 (P41212 whole entry): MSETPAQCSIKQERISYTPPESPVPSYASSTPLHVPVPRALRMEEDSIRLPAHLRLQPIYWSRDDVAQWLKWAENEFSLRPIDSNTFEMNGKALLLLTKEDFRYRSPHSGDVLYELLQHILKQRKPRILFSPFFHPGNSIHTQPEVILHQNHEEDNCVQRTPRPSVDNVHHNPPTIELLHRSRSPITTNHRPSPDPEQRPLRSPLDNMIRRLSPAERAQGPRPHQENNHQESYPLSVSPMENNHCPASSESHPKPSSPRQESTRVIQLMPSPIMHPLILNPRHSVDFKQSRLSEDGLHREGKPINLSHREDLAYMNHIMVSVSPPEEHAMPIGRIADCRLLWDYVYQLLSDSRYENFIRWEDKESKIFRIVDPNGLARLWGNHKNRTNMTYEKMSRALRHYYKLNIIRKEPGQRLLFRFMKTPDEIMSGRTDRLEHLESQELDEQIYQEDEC
In short: as §1

## AATTAG
FEV
  binding signal: 1.07 fold enrichment (6-mer frequency, TF over GST control)
ETV5
  binding signal: 1.12 fold enrichment (6-mer frequency, TF over GST control)
HSF1
  binding signal: 1.39 fold enrichment (6-mer frequency, TF over GST control)
SPIC
  binding signal: 1.08 fold enrichment (6-mer frequency, TF over GST control)
ELF4
  binding signal: 1.15 fold enrichment (6-mer frequency, TF over GST control)
ELK4
  binding signal: 1.14 fold enrichment (6-mer frequency, TF over GST control)
ETV2
  binding signal: 1.12 fold enrichment (6-mer frequency, TF over GST control)
ELF3
  binding signal: 1.13 fold enrichment (6-mer frequency, TF over GST control)
CRX
  binding signal: 1.69 fold enrichment (6-mer frequency, TF over GST control)
ETV1
  binding signal: 1.14 fold enrichment (6-mer frequency, TF over GST control)
ERF
  binding signal: 1.15 fold enrichment (6-mer frequency, TF over GST control)
ETV3L
  binding signal: 1.12 fold enrichment (6-mer frequency, TF over GST control)
ETS2
  binding signal: 1.09 fold enrichment (6-mer frequency, TF over GST control)
SPDEF
  binding signal: 1.06 fold enrichment (6-mer frequency, TF over GST control)
ETV7
  binding signal: 1.25 fold enrichment (6-mer frequency, TF over GST control)
ELF5
  binding signal: 1.1 fold enrichment (6-mer frequency, TF over GST control)
ETV3
  binding signal: 1.19 fold enrichment (6-mer frequency, TF over GST control)
ETV6
  binding signal: 1.13 fold enrichment (6-mer frequency, TF over GST control)
